D2 ag-1: Beta-Arrestin HTS for Positive Allosteric Modulators of the Human D2 Dopamine Receptor: Agonists; D(2) dopamine receptor (Homo sapiens), P14416; DiscoveRx PathHunter D2 beta-arrestin, luminescence, 90 min; 100% = 57 uM dopamine signal; activation, % (concentration not given with the values); 0.084% of 360,000 active; in the data active = activation above about 40%; inconclusive = between about 15% and that limit
Target sequence (P14416 whole entry, looked up): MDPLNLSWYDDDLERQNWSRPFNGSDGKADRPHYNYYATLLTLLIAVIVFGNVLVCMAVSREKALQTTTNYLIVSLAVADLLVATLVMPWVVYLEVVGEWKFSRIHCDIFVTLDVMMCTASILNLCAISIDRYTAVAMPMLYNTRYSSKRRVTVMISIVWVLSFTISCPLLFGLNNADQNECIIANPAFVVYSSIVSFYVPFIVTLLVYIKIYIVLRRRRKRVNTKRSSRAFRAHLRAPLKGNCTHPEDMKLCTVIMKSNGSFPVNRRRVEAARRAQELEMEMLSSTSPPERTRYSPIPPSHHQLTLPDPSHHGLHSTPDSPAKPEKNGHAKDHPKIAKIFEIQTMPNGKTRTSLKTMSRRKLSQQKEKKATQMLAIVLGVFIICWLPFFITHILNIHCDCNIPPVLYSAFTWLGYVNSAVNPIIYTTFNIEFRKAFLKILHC
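DiscoveRx PathHunter D2 beta-arrestin cells (2,100/well) attached overnight, then compound-stimulated 90 min at 37 C in HBSS/10 mM HEPES/0.1% Tween-20 buffer; beta-galactosidase complementation read by luminescence after 1 h at ambient temperature. Dopamine 57 uM final (EC100) as control.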
D2 antagonist: HTS Assay for Allosteric Antagonists of the Human D2 Dopamine Receptor: Primary Screen for Antagonists | 2% of 340,000 active | D(2) dopamine receptor (Homo sapiens), P14416 | inhibition, % at 10 µM | HEK293 TREx D2 cells, calcium flux, dopamine EC80; in the data active = inhibition above about 30%; inactive = below that, where a call was filed; also: 0% is about no effect
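Read-out: kinetic calcium fluorescence (1 cycle/s) in inducible HEK293 T-REx D2 cells after an EC80 dopamine addition that followed 180 s compound preincubation. Loss of the dopamine response indicates antagonism.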
D2 ag-2: HTS Assay for Allosteric Agonists of the Human D2 Dopamine Receptor: Primary Screen for Agonists; activation, % at 2 µM; D(2) dopamine receptor (Homo sapiens), P14416; HEK293 T-REx D2 cells, calcium flux agonist mode; 0.53% of 340,000 active; AID 485358, 2010;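 active = activation over 3 SD above normal in the single-dose calcium agonist read, cut at about 30% in these data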; also: 0% is about no effect
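Agonism is scored from calcium flux in a force-coupled, inducible HEK293 cell line expressing D2, read kinetically for 180 s after compound addition against dopamine controls.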
D2 PAM-1: Beta-Arrestin HTS for Positive Allosteric Modulators of the Human D2 Dopamine Receptor: Potentiators | D(2) dopamine receptor (Homo sapiens), P14416 | DiscoveRx D2 beta-arrestin cells, luminescence, 90 min; 100% = 57 uM dopamine signal | potentiation, % (concentration not given with the values) | 0.23% of 360,000 active | AID 624464, 2012; in the data active = potentiation above about 50%; inconclusive = mostly about 30% to 49%
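D2 cells co-treated with compound plus 50 nM dopamine (EC20) for 90 min at 37 deg C to detect potentiation. Beta-arrestin recruitment was read as enzyme-fragment luminescence after 1 h at ambient temperature. Full response was set by 57 uM dopamine.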
D2 PAM-2: HTS Assay for Positive Allosteric Modulators of the Human D2 Dopamine Receptor: Primary Screen for Potentiators; 0.34% of 340,000 active; AID 485347, 2010; HEK293 T-REx D2, calcium flux, EC20 dopamine potentiation; potentiation, % at 10 µM; D(2) dopamine receptor (Homo sapiens), P14416;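 active = potentiation over 3 SD above the plate norm, cut at about 30% in these data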; also: 0% is about no effect
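Cells plated with tetracycline inducer and held overnight at 30 C; calcium dye loaded 30–90 min at room temperature; baseline taken, compound added and read 180 s; EC20 dopamine then added and read 180 s.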
D3 ag: qHTS of D3 Dopamine Receptor Agonist: D3 Dopamine Receptor B-arrestin Agonist Confirmatory Assay; DiscoveRx D3 beta-arrestin cells, luminescence, 90 min; shares compounds with D2 ag-2; Potency, µM (top dose mostly 76.9 µM), for inactives: at the top dose activation, most hits filed as activators; 4% of 2,300 active;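 also: potency is read from the fitted curve at half-maximal effect; 100% = dopamine control response; nearly all actives have a fitted effect of over 70% in size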
D2 ag-3: qHTS of D3 Dopamine Receptor Agonist: D2 Dopamine Receptor B-arrestin Agonist Counterscreen; shares compounds with D2 ag-2; 5.9% of 2,300 active; DiscoveRx PathHunter D2 beta-arrestin, luminescence, 90 min; response scale: percent relative to full dopamine signal; Potency, µM (titrated, usually from 76.9 µM), without a hit: top-dose activation, actives largely listed as activators; also: potency is read from the fitted curve at half-maximal effect; % of control where 0% means no effect; nearly all actives have a fitted effect of over 70% in size
* marks the source's active call; other numbers are inactive results; ? = inconclusive; · = not tested or not shown. Most compounds without a hit are left out; they make up all but 2.4% or so of the library. Unless noted, calls follow the shape of the dose curve; as a rule, active = well fitted activation curve with a large enough effect; inconclusive = small, poorly fitted or top-dose-only effect; inactive = flat fitted curve, though single readings scatter.

SMILES	D2 ag-1	D2 antagonist	D2 ag-2	D2 PAM-1	D2 PAM-2	D3 ag	D2 ag-3
O=C(O)c1ccc(S(=O)(=O)c2ccc3c(c2)C(=O)N(c2ccc(O)cc2)C3=O)cc1	4.2	-2.7	61.1*	-1.7	-26.1	11.5%	8.5%
c1coc(CNC2CCCCCCC2)c1	-2.1	-5.3	-0.1	20.6	0.7	·	·
CCc1nnc(NC(=O)c2ccc3c(=O)n4c(nc3c2)CCCCC4)s1	-0.6	-3.8	5.8	2.3	1.0	-10.1%	-3.8%
O=C(c1sccc1Cl)N1CCN(Cc2ccc3c(c2)OCO3)CC1	4.6	66.6*	49.7*	-14.8	-25.2	-6.6%	3.1%
O=C(Nc1cccc(OCc2cc(=O)n3ccccc3n2)c1)c1ccccc1Br	·	·	0.1	·	-2.5	·	·
O=C(CCN1CCN(c2ccccc2)CC1)Nc1ccc2c(c1)OCO2	?	108.3*	102.6*	-14.1	-26.7	?	?
COc1ccc(C(=O)N2CCN(CCCc3ccccc3)CC2)cc1OC	-0.7	-23.7	39.6*	-15.7	-19.0	?	11.7%
CCc1cccc(NC(=O)Cn2c(=O)n(CCc3ccc(OC)c(OC)c3)c(=O)c3ccccc32)c1	·	·	-0.5	·	0.9	·	·
CC(C)CC(NS(=O)(=O)c1ccccc1)C(=O)O (stereo not given)	-4.1	-1.2	-0.1	-13.5	-5.8	·	·
CCCSCCCNC(=O)c1cc2n(n1)CCCN(Cc1ccc(C)cc1)C2=O	·	·	-0.2	·	-1.1	·	·
CCSC1=N/C(=C\c2ccc(OC)cc2)C(=O)N1	-2.1	0.6	0.3	-23.8	12.2	·	·
CCOC(=O)N1CCN(Cc2ccc(OCC(O)CN3CCCCC3)cc2)CC1 (stereo not given)	?	50.9*	62.9*	23.3	-12.0	9.2%	?
CCN(CC)S(=O)(=O)c1ccc2c(c1)N(CC(=O)N1CCN(c3cccc(C)c3C)CC1)C(=O)CO2	·	·	-0.2	·	21.4	·	·
CCN(CC)CCSc1nnc2c3cc(F)ccc3n(Cc3ccccc3)c2n1	0.3	-26.6	-1.8	-18.3	-17.8	·	·
COc1ccc(C2=CC(=O)C[C@H](c3ccc(OC)c(OC)c3)C2)cc1	-3.9	2.4	0.4	-5.2	13.5	9.5%	17.0%
COc1ccc([C@H]2CC(=O)C=C(c3ccccc3Oc3ccccc3)C2)cc1	-4.9	7.2	0.4	-5.2	-11.6	-13.3%	3.5%
CCOc1ccc(NC(=O)Cn2c(=O)nc(-c3ccccc3)c3ccccc32)cc1	·	·	·	·	3.9	·	·
COc1ccc(-c2cc(OC(=O)c3cccc(Cl)c3)c3c(C)oc(C)c3c(=O)c2)cc1	·	·	3.4	·	7.3	·	·
O=C(CSc1nccn1-c1cccc(Cl)c1)Nc1ccc2c(c1)OCO2	·	·	0.8	·	-3.2	·	·
Cc1cc(Nc2ccccc2)nn1C(=O)c1ccc(Cl)cc1	0.6	20.2	-0.5	-5.5	-3.8	·	·
Cc1ccc2oc(C(F)(F)C(F)F)cc(=O)c2c1	-2.9	1.4	-0.4	-4.8	6.7	·	·
O=C(CN1CCN(c2ccccc2F)CC1)Nc1ccccc1F	1.0	-1.2	22.5	-34.5	-22.1	-9.0%	-0.1%
CN(C)CCOCCOc1ccc(Cl)cc1Br	-5.3	18.6	0.5	-27.9	-31.3	·	·
COc1ccccc1CNC(=O)CCc1c(C)nc2c(c(C)nn2-c2ccc(C)c(C)c2)c1C	·	·	-0.2	·	-3.9	·	·
CCOc1ccccc1NC(=O)CN1CCc2ccccc2C1	3.9	-0.2	2.9	-5.8	-6.7	·	·
SMILES	D2 ag-1	D2 antagonist	D2 ag-2	D2 PAM-1	D2 PAM-2	D3 ag	D2 ag-3
O=C(Nc1cn(-c2ccccc2)nc1-c1ccc(Cl)cc1)c1ccccc1	-2.0	-11.4	-1.1	-5.7	6.7	·	·
CCCN1C(=O)CSC1=Nc1ccccc1	1.3	5.3	0.6	-8.8	3.3	·	·
OCCNCC1(O)C2CC3CC(C2)CC1C3 (stereo not given)	-0.4	0.5	0.5	-12.1	-1.7	·	·
COc1ccccc1/C=N/NC(=O)c1ccc(CN2C(=O)c3cccc4cccc2c34)cc1	-4.1	-13.1	0.3	-5.4	-7.9	-3.6%	1.9%
Cc1cc(C)c(C)c(OCC(O)CN2CCN(c3ccccn3)CC2)c1 (stereo not given)	48.0*	91.6*	66.3*	-2.8	-29.3	3.98µM*	3.98µM*
COc1ccc(C(CNC(=O)c2oc3ccc(Br)cc3c2C)N2CCCCC2)cc1 (stereo not given)	3.8	-25.3	0.0	-32.3	-14.2	·	·
CC(C)(C)c1ccccc1OCC(O)CN1CCN(c2ccccn2)CC1 (stereo not given)	1.1	62.4*	22.3	0.2	-15.6	?	27.2%
COc1ccc(S(=O)(=O)N2CCN(CC(O)CN3CCOCC3)CC2)cc1 (stereo not given)	-3.8	-9.8	0.0	-3.4	19.8	·	·
O=C(CN1CCN(c2ncccn2)CC1)NCc1ccccc1	9.4	8.3	50.4*	-2.9	-16.7	20.8%	16.1%
O=c1n(CCCN2CCN(c3cccc(Cl)c3)CC2)nc2ccccn12	-4.0	52.4*	40.7*	-25.5	-23.2	-6.8%	6.8%
CCc1ccc(CNC(=O)C2CCCN(c3nnc(C)c4c(C)n(-c5ccc(OC)cc5)nc34)C2)cc1 (stereo not given)	·	·	0.0	·	-9.3	·	·
CCN(CC)S(=O)(=O)c1nnc(NC(=O)COc2ccccc2F)s1	·	·	0.5	·	0.3	·	·
CCOC(=O)C(=NCCCN(C)C)NNc1ccc(Br)cc1	5.3	-1.1	0.5	-11.0	1.8	·	·
COc1cccc(CNC(=O)c2c(C)nn(-c3ccc(F)cc3)c2-n2cccc2)c1	·	·	-0.3	·	0.1	·	·

Screens (PubChem)
